Measurements published in PubChem BioAssay (Tox21).
Inconclusive results are not listed. Active and inactive are the calls of the source. Unless noted, calls follow the shape of the dose curve; as a rule, active = well fitted curve in the direction sought with a large enough effect in the repeat runs; inconclusive = weak or mixed curves; inactive = no such curve, though single readings can be large; an effect the other way counts as inactive or inconclusive.

Assays:
[1] = qHTS assay for small molecule agonists of the p53 signaling pathway (AID 651631; calls by dose curve; also: nearly all actives have a fitted effect of over 15% in size)
Outline: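 HCT-116 cells carrying a stable p53 response element–beta-lactamase reporter were plated, rested 5 h at 37 °C, then exposed to compound in DMSO for 16 h at 37 °C; reporter activity was read as FRET substrate fluorescence after 2 h at room temperature.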

[2] = qHTS assay for small molecules that induce genotoxicity in human embryonic kidney cells expressing luciferase-tagged ATAD5 (AID 651632); also: nearly all actives have a fitted effect of over 15% in size
Outline: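 DMSO vehicle served as the control. HEK293T reporter cells, 16 hr at 37C, then 30 min Amplite at room temperature; ATAD5 induction is measured as luciferase activity.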

[3] = qHTS assay for small molecule agonists of the p53 signaling pathway - cell viability (AID 651633; calls by dose curve; also: series mostly up to about 83 µM; nearly all actives have a fitted effect of over 30% in size)
Outline: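 p53RE-bla cells, seeded at 4,000 per well and rested 5 h at 37 C/5% CO2, received compounds in DMSO for 16 h at 37 C. CellTiter-Glo was then added, and luminescence was read after 30 min at room temperature to gauge cytotoxicity.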

[4] = qHTS assay for small molecules that induce genotoxicity in human embryonic kidney cells expressing luciferase-tagged ATAD5 - cell viability (AID 651634; calls by dose curve; also: nearly all actives have a fitted effect of over 25% in size)
Outline: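 Here HEK293T cells with the ATAD5 luciferase reporter are incubated with test compounds for 15.5 hr, and cytotoxicity is then gauged by measuring protease activity in live cells using fluorescence.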

[5] = qHTS assay for small molecule disruptors of the mitochondrial membrane potential - cell viability (AID 720634; calls by dose curve;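 also: human HepG2 liver cancer cells; series mostly up to about 83 µM; nearly all actives have a fitted effect of over 20% in size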)
Outline: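 Viability of HepG2 cells is scored from ATP content by luminescence; cells are exposed to compound for 1 hr at 37 C and 5% CO2, then dosed with m-MPI dye before the CellTiter-Glo reagent.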

[6] = qHTS assay to test for compound auto fluorescence at 590 nm (red) in HepG2 cells (AID 720674)
Outline: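 Compound auto-fluorescence is scored relative to Rose Bengal sodium, measured at 540/590 nm in live HepG2 cultures after 1 hr compound contact (37 C, 5% CO2).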

[7] = qHTS assay to test for compound auto fluorescence at 535 nm (green) in HepG2 cells (AID 720675)
[8] = qHTS assay to test for compound auto fluorescence at 460 nm (blue) in HEK293 cells (AID 720678)
Outline: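 HEK293 cells (2,000 per well, medium with 10% dialyzed FBS) attached for 4-5 hr at 37C, then received compound and stood overnight at 37C, 5% CO2. Blue fluorescence was read at Ex/Em 405/460 nm and expressed relative to triamterene.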

[9] = qHTS assay to test for compound auto fluorescence at 590 nm (red) in HEK293 cells (AID 720679)
Outline: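 HEK293 cells (2,000/well, medium with 10% dialyzed FBS) attached for 4-5 hr at 37C, received 23 nL compound and were incubated overnight at 37C, 5% CO2. Red fluorescence was then read at 540/590nm Ex/Em, referenced to Rose Bengal sodium.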

[10] = qHTS assay to test for compound auto fluorescence at 535 nm (green) in HEK293 cells (AID 720680)
[11] = qHTS assay to test for compound auto fluorescence at 460 nm (blue) in HEK293 cell free culture (AID 720681)
Outline: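 Test compounds were pinned into cell-free culture medium (DMEM with 10% FBS) and fluorescence was read directly at Ex/Em 405/460 nm. Signals were expressed as fluorescence equivalents of triamterene, with DMSO vehicle as control.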

[12] = qHTS assay to test for compound auto fluorescence at 535 nm (green) in HEK293 cell free culture (AID 720682)
Outline: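 Read-out: 485/535 nm fluorescence intensity, calibrated against fluorescein. Medium only (DMEM + 10% FBS, no cells); test compound or DMSO vehicle added by pintool before plate reading.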

[13] = qHTS assay to test for compound auto fluorescence at 590 nm (red) in HEK293 cell free culture (AID 720683)
Outline: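 Tox21 10K library compounds were pinned into cell-free DMEM with 10% FBS and fluorescence was read at excitation 540 nm. Activity is expressed as Rose Bengal sodium equivalency.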

[14] = qHTS assay to test for compound auto fluorescence at 590 nm (red) in HepG2 cell free culture (AID 720684)
Outline: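 Ex 540 / Em 590 nm read of compound in cell-free MEM (10% FBS). Rose Bengal sodium reference.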

[15] = qHTS assay to test for compound auto fluorescence at 460 nm (blue) in HepG2 cell free culture (AID 720685)
Outline: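 Cell-free plates of MEM plus 10% FBS received 23 nL compound or DMSO vehicle; blue-channel (405/460 nm) intensity scored against triamterene as reference fluorophore.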

[16] = qHTS assay to test for compound auto fluorescence at 535 nm (green) in HepG2 cell free culture (AID 720686)
[17] = qHTS assay to test for compound auto fluorescence at 460 nm (blue) in HepG2 cells (AID 720687)
Outline: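 Cells (2,000/well in MEM with 10% FBS) attached overnight at 37 C, then were exposed to compound or DMSO for 1 hr at 37 C, 5% CO2. Fluorescence read at Ex/Em 405/460 nm, expressed as triamterene-equivalent signal.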

[18] = biological target: Glucocorticoid receptor (Homo sapiens) (UniProt P04150); assay: qHTS assay to identify small molecule antagonists of the glucocorticoid receptor (GR) signaling pathway (AID 720692; active = well fitted inhibition curve with a large enough effect in the signal ratio in the repeat runs, not every such curve was filed as active; the % refers to the signal ratio)
Outline: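 In a 1536-well cell format, compounds were added 4 h after seeding GR-bla HeLa cells, together with dexamethasone at 5 nM final; reporter activity was measured by FRET-substrate fluorescence following 18 h at 37 C.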

[19] = qHTS assay for small molecule disruptors of the mitochondrial membrane potential (AID 720635)
Outline: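 HepG2 cells (2,000/well) attached overnight at 37C, then took compound for 1 hr at 37C, 5% CO2. Mito-MPS dye was added for 30 min; fluorescence was read at 490/535 nm (monomers) and 540/590 nm (aggregates).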

[20] = biological target: Glucocorticoid receptor (Homo sapiens) (UniProt P04150); assay: qHTS assay to identify small molecule agonists of the glucocorticoid receptor (GR) signaling pathway (AID 720691; active = well fitted activation curve with a large enough effect in the signal ratio in the repeat runs, not every such curve was filed as active; the % refers to the signal ratio)
Outline: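 Compounds in DMSO, alongside positive controls, were added to GR-bla HeLa reporter cells and incubated 18 h at 37 C; GRE-driven beta-lactamase was detected by fluorescence after 2 h with FRET substrate at room temperature.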
% is scaled to controls: 0 for no effect and ±100 for the full control effect.

Glucocorticoid receptor (Homo sapiens), sequence (P04150 whole entry, looked up): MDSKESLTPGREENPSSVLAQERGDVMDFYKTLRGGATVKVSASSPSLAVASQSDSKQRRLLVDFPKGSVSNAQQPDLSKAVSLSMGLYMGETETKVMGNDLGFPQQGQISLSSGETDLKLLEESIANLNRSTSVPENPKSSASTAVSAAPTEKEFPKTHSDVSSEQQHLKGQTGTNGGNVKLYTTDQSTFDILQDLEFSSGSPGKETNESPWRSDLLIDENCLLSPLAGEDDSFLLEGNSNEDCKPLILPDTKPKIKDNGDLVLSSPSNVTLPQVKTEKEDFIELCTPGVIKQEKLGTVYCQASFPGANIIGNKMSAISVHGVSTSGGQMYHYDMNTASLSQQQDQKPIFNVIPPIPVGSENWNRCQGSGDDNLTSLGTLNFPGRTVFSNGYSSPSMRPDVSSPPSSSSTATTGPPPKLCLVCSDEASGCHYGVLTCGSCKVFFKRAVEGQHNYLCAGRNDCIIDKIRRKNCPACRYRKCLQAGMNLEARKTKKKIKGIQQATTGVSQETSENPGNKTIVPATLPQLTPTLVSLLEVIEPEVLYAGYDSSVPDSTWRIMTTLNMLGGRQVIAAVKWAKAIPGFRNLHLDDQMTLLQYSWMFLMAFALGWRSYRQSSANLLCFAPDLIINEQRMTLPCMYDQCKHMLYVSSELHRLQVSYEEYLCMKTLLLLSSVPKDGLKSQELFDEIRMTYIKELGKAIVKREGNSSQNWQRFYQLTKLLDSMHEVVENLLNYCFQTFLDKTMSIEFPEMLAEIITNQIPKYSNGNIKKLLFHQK

C=CC/C=C/C
inactive: outcome [1] | outcome [2] | outcome [3] | Potency [4] | outcome [5] | outcome [6] | outcome [7] | outcome [8] | outcome [9] | outcome [10] | outcome [11] | outcome [12] | outcome [13] | outcome [14] | outcome [15] | outcome [16] | outcome [17] | outcome [18]

CC/C=C\CCOC(=O)c1ccccc1O
inactive: outcome [1] | outcome [2] | outcome [3] | Potency [4] | outcome [5] | outcome [6] | outcome [7] | outcome [8] | outcome [9] | outcome [10] | outcome [11] | outcome [12] | outcome [13] | outcome [14] | outcome [15] | outcome [16] | outcome [17] | outcome [18]

CC1=C(O)C(=O)C(C)O1 (configuration not stated)
inactive: outcome [1] | outcome [2] | outcome [3] | Potency [4] | outcome [5] | Potency [19] | outcome [6] | outcome [7] | outcome [8] | outcome [9] | outcome [10] | outcome [11] | outcome [13] | outcome [14] | outcome [15] | outcome [16] | outcome [17] | Potency [20] | outcome [18]

C=CCSSCCC
inactive: outcome [1] | outcome [2] | outcome [3] | Potency [4] | outcome [5] | Potency [19] | outcome [6] | outcome [7] | outcome [8] | outcome [9] | outcome [10] | outcome [11] | outcome [14] | outcome [15] | outcome [16] | outcome [17] | Potency [20] | outcome [18]

O=C(O)CONC(=O)c1ccccc1
inactive: outcome [1] | outcome [2] | outcome [3] | Potency [4] | outcome [5] | outcome [6] | outcome [7] | outcome [8] | outcome [9] | outcome [10] | outcome [11] | outcome [12] | outcome [13] | outcome [14] | outcome [15] | outcome [16] | outcome [17]

CC(=O)OCC(=O)Nc1cc(C#N)cc(NC(=O)COC(C)=O)c1Cl
inactive: outcome [1] | outcome [2] | outcome [3] | Potency [4] | outcome [5] | Potency [19] | outcome [6] | outcome [7] | outcome [8] | outcome [9] | outcome [10] | outcome [11] | outcome [13] | outcome [14] | outcome [15] | outcome [16] | outcome [17] | Potency [20] | outcome [18]

COC(=O)CCCCC(=O)O
inactive: outcome [1] | outcome [2] | outcome [3] | Potency [4] | outcome [5] | outcome [6] | outcome [7] | outcome [8] | outcome [9] | outcome [10] | outcome [11] | outcome [13] | outcome [14] | outcome [15] | outcome [16] | outcome [17] | outcome [18]

COC(=O)/C=C\C(=O)O
inactive: outcome [1] | outcome [2] | outcome [3] | Potency [4] | outcome [5] | Potency [19] | outcome [6] | outcome [7] | outcome [8] | outcome [9] | outcome [10] | outcome [11] | outcome [12] | outcome [14] | outcome [15] | outcome [16] | outcome [17] | Potency [20] | outcome [18]

CCC(=O)CC
inactive: outcome [1] | outcome [2] | outcome [3] | Potency [4] | outcome [5] | outcome [6] | outcome [7] | outcome [8] | outcome [9] | outcome [10] | outcome [11] | outcome [12] | outcome [13] | outcome [14] | outcome [15] | outcome [16] | outcome [17] | outcome [18]

CN1CCOC(c2ccccc2)c2ccccc2C1 (configuration not stated)
inactive: outcome [1] | outcome [2] | outcome [3] | Potency [4] | outcome [5] | fluorescence, relative to Rose Bengal [6] -0.228% [at 18.6 µM] | fluorescence, % of fluorescein control [7] 0.0561% [at 18.6 µM] | fluorescence, % of triamterene [8] -0.11% [at 18.6 µM] | fluorescence, % of fluorescent control [9] 0.0791% [at 18.6 µM] | fluorescence, % of fluorescein [10] -0.0031% [at 18.6 µM] | fluorescence, % of fluorescent control [11] -0.103% [at 18.6 µM] | activity change [12] -0.0245% [at 18.6 µM] | fluorescence, % of fluorescent control [13] -0.107% [at 18.6 µM] | fluorescence, % of Rose Bengal [14] 0.115% [at 18.6 µM] | fluorescence, % of fluorescent control [15] -0.0245% [at 18.6 µM] | fluorescence, % of fluorescein control [16] 0.0063% [at 18.6 µM] | fluorescence, % of fluorescent control [17] 0.0046% [at 18.6 µM]

OCC1CCC(CO)CC1 (configuration not stated)
inactive: outcome [1] | outcome [2] | outcome [3] | Potency [4] | outcome [5] | Potency [19] | outcome [6] | outcome [7] | outcome [8] | outcome [9] | outcome [10] | outcome [11] | outcome [13] | outcome [14] | outcome [15] | outcome [16] | outcome [17] | Potency [20] | outcome [18]

NCC1(Cc2noc(=O)[nH]2)CCCCC1
inactive: outcome [1] | outcome [2] | outcome [3] | Potency [4] | outcome [5] | outcome [6] | outcome [7] | outcome [8] | outcome [9] | outcome [10] | outcome [11] | outcome [12] | outcome [14] | outcome [15] | outcome [16] | outcome [17]

CCOCCOCC
inactive: outcome [1] | outcome [2] | outcome [3] | Potency [4] | outcome [5] | outcome [6] | outcome [7] | outcome [8] | outcome [9] | outcome [10] | outcome [11] | outcome [12] | outcome [14] | outcome [15] | outcome [16] | outcome [17] | outcome [18]

CCCCCCCCCCCCCCCCCC#N
inactive: outcome [1] | outcome [2] | outcome [3] | Potency [4] | outcome [5] | Potency [19] | outcome [6] | outcome [7] | outcome [8] | outcome [9] | outcome [10] | outcome [11] | outcome [12] | outcome [14] | outcome [15] | outcome [16] | outcome [17] | Potency [20] | outcome [18]

CCO
inactive: outcome [1] | outcome [2] | outcome [3] | Potency [4] | outcome [5] | outcome [6] | outcome [7] | outcome [8] | outcome [9] | outcome [10] | outcome [11] | outcome [13] | outcome [14] | outcome [15] | outcome [16] | outcome [17] | Potency [20]

CC(=O)CCc1ccc(OC(C)=O)cc1
inactive: outcome [1] | outcome [2] | outcome [3] | Potency [4] | outcome [5] | Potency [19] | outcome [6] | outcome [7] | outcome [8] | outcome [9] | outcome [10] | outcome [11] | outcome [13] | outcome [14] | outcome [15] | outcome [16] | outcome [17] | Potency [20] | outcome [18]
